Usually viability stands for a read-out of living cells in per cent, often relative to untreated cells. Broadly, the inhibition is the drop in the measured response relative to a control, in per cent.

Records with an inconclusive call do not appear. Calls of active or inactive are those of the source.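 The calls were made as follows, unless noted: active = viability loss from added drug above about 55%, and viability with drug at most 40%, in both replicates (limit read from the data, passing the limit was not always enough); inconclusive = both conditions met in only one replicate; inactive = neither replicate meets both conditions.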

Data on five compounds can be found in PubChem BioAssay.

A short description of assay [1]: Her2 expression decrease, cell viability multiplex – SKBR3 breast tumor cells, AlphaScreen, ATP viability, primary screen (AID 461;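 active = Her2 level under about 52% in both replicate screens, with viability over 70% of control, limit read from the data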;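 as to Her2 level: lower value means less Her2 protein in the cells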;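 as to viability: percent of carrier control wells set as 100% viability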). As to conditions: SKBR3 Her2 protein level, 18-24 h, measured here: SKBR3 viability, ATP luminescence, at 10 µM. (In general: Alpha assays give light when donor and acceptor beads are brought close together.)
The target of assay [2] is Receptor tyrosine-protein kinase erbB-2 (Homo sapiens) (UniProt P04626). The assay is described as above. As to conditions: 18-24 h, at 10 µM, stronger effect = lower value.
Assay [3] is described as follows: reduced viability of SK-BR-3 breast cancer cells – cell-based, 24 h, human, pilot screen (AID 572;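 active = viability at or below 10% of carrier control in both of two separate runs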;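 also: compound exposure lasted between 18 and 24 h rather than exactly 24 h; 100% = carrier-treated control wells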). Conditions: SK-BR-3 viability, CellTiter-Glo luminescence, at 10 µM, stronger effect = lower value. A general note: ATP-based viability assays read luminescence as a measure of living cells.
Assay [4] in a line: HUVEC growth inhibition – cell-based, human, primary screen (AID 575;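 active = viability at or below 30% in both replicate assays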;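 also: 100% = median of untreated cell wells with 0.1% DMSO on each plate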). As to conditions: HUVEC proliferation, CellTiter-Glo luminescence, 72 h; at 10 µM; stronger effect = lower value.
Assay [5] in a line: H69AR cell proliferation blockers – human, duplicate replicates, primary screen (AID 580;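 active = viability at or under a set limit in both replicates, limit being median viability minus 3 SD, cut at about 48% in these data, passing the limit was not always enough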;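 also: 100% = mean luminescence of untreated wells and 0% = no signal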). Conditions: H69AR lung tumor cells viability, ATP luminescence, 72 h; at 10 µM; stronger effect = lower value.
Assay [6] in a line: MRP1 drug-resistance reversers in H69AR cells – cell-based, doxorubicin co-treatment, pilot screen (AID 601). As to conditions: CellTiter-Glo, 72 h, at 10 µM; for differential viability (reversal): stronger effect = higher value.
The nature of assay [7]: yeast transport mutant growth inhibition pilot in 384-well plates, post-Golgi transport modulator project (AID 636; in the data active = inhibition above about 31%). Conditions: absorbance 615 nm, about 18 h, stronger effect = higher value.
Assay [8] can be described thus: growth suppression of yeast trafficking mutant, preliminary HTS, modulators of trafficking downstream of Golgi apparatus project, 1536-format plate, OD 615 nm (AID 637; in the data active = inhibition above about 30%). As to conditions: yeast transport mutant growth, absorbance 615 nm, 18 h; stronger effect = higher value.
Assay [9] can be described thus: S. cerevisiae growth inhibition in permissive medium (OD615), pilot counter-assay for S. cerevisiae lifespan shortening project, permissive growth control (AID 705;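 active = growth inhibition above 25% in both replicates, a cutoff set 3 SD above the mean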). As to conditions: OD615, 24 h, at 10 µM, stronger effect = higher value.
Assay [10] in a line: S. cerevisiae growth inhibition in restrictive medium, OD615, pilot screen, restrictive growth control, yeast lifespan reduction project (AID 706;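 active = growth inhibition above a set limit, 3 SD over mean compound inhibition, in both replicates, cut at about 43% in these data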;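 also: modified DeaD lifespan yeast strain shifted to restrictive glucose medium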). Conditions: OD615, 48 h, at 10 µM, stronger effect = higher value.
Assay [11] is described as follows: doxorubicin toxicity protection in MRP-1 cells – H69AR cells, CellTiter-Glo, duplicate, MRP-1 activator project, pilot screen (AID 807;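 active = viability increase at or above a cutoff of the median across tested compounds plus 3 SD, cut at about 8.5% in these data, passing the limit was not always enough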;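 also: compound pretreatment 18-22 h then 72 h combined with doxorubicin; 0% = doxorubicin alone and 100% = vehicle without doxorubicin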). As to conditions: H69AR viability with doxorubicin, CellTiter-Glo luminescence; at 10 µM; stronger effect = higher value.
Assay [12] is described as follows: viability of HCT116 without oncogenic beta-catenin – human colon tumor cells, pilot screen (AID 823;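 active = cell viability at or below a set limit in both duplicate runs, the limit being the all-compound median minus 4 SD, cut at about 23% in these data, passing the limit was not always enough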;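 also: 0% = wells killed by 20 µM Hyamine and 100% = untreated DMSO cell wells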). As to conditions: HCT116 beta-catenin knockout viability, CellTiter-Glo, 60 h; at 10 µM; stronger effect = lower value.
Assay [13] is described as follows: viability of PTEN-null HCT116 cells – cell-based, HCT116 clonal line, CellTiter-Glo, pilot screen (AID 824;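 active = viability at or below 27.92% in each of two runs, the all-compound median minus 4 SD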;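 also: 0% = 20 µM Hyamine control and 100% = vehicle cell control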). As to conditions: HCT116 PTEN-deleted viability, 60 h, at 10 µM, stronger effect = lower value.
Assay [14] in a line: RAM pathway blockade in budding yeast – dse1pr::URA3 reporter, 5-FOA selection, pilot screen (AID 869;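 active = inhibition over a set limit, the all-compound mean plus 3 SD, in both replicate runs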;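 also: 0% = DMSO wells with no growth and 100% = 10 µM 1-NA-PP1 with full growth; RAM network block rescues cells from 5-FOA so hits raise OD615 growth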). As to conditions: S. cerevisiae dse1pr::URA3 5-FOA growth, OD615, 2 d; at 10 µM; stronger effect = higher value; strain carries analog-sensitive mutant Cbk1 kinase.
Assay [15] is described as follows: RAM signaling pathway blockade in yeast – S. cerevisiae, Pdr1DBD-CYC8 efflux-inhibited sensitized strain, primary screen (AID 1298;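 active = RAM network inhibition above 8.4% in each of two replicates, 3 SD over the compound average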;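 also: 0% = DMSO untreated cells without growth and 100% = 10 µM 1-NA-PP1 full growth; higher means more yeast growth rescued from 5-FOA killing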). Conditions: S. cerevisiae cbk1-as DSE1-URA3 strain, 5-FOA growth OD615, 2 d; at 50 µM; stronger effect = higher value.
Where [16] appears, read: H69AR cells + 2 uM doxorubicin, measured here: viability with 2 uM doxorubicin, stronger effect = lower value.
Setting [17] is: H69AR cells, compound alone cytotoxicity.

Receptor tyrosine-protein kinase erbB-2 (Homo sapiens), sequence (P04626 whole entry, looked up): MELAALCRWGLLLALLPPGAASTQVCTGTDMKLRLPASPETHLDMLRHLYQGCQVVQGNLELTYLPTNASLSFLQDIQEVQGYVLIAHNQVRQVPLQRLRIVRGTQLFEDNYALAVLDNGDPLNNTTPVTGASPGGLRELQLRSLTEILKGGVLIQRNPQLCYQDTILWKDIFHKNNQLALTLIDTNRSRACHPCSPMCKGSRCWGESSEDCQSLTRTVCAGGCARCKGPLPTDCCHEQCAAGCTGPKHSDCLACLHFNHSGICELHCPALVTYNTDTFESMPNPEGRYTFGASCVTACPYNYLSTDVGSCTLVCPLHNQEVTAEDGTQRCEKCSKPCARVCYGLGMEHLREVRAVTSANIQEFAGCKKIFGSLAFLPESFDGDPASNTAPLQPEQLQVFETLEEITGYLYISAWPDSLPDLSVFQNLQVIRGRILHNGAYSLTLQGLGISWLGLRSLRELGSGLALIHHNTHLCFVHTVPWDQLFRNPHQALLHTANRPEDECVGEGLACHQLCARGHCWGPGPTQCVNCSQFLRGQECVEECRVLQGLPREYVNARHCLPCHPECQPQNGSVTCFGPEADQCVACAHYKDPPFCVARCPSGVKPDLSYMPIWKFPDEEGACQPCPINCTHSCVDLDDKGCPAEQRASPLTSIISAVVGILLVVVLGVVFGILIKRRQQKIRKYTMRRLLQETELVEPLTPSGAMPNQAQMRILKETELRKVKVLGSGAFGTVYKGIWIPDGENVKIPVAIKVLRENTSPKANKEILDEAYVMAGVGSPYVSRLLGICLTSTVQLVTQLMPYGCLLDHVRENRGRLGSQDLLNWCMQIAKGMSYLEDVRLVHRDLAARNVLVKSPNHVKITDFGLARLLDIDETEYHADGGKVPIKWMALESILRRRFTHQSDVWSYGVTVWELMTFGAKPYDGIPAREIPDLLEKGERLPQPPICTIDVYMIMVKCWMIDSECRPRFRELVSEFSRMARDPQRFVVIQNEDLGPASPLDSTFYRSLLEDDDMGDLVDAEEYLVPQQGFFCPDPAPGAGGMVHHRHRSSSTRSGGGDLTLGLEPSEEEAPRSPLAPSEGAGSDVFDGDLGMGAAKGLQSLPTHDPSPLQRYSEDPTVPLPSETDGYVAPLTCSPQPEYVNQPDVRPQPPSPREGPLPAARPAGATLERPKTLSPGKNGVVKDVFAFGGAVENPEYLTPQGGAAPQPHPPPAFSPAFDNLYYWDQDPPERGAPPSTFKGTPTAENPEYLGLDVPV

In the case of `COc1ccccc1N1CCN(CC(O)c2ccc3cc[nH]c3c2)CC1` (stereo not given), the viability in [1] was 99%; in [3], 99% (inactive); in [4], 95.6% (inactive); in [5] it was 88.8% (inactive); in [6] (setting [16]) it was 77.4%; in [6] (setting [17]) it was 88.8%. The viability in [12] was 60.7% (inactive); in assay [13], 61.7% (inactive). Besides, in assay [2], the Her2 level was 112% (inactive). Moreover, the differential viability (reversal) in assay [6] (H69AR cells + 2 uM doxorubicin) is 11.4% (inactive). For the same compound, the inhibition in assay [7] is -3.33% (inactive); in assay [8], 2.46% (inactive); in assay [14], 1.87% (inactive). Moreover, the growth inhibition in [9] is 3.54% (inactive); in assay [10], 5.26% (inactive). In assay [11], the viability increase is -4.68% (inactive). Besides, in assay [15], the RAM network inhibition was 1.54% (inactive).

With `COC(=O)CN1C(=O)CC(C)(C)S(=O)c2ccccc21` (stereo not given), the viability in assay [1] was 114%; in [3], 114% (inactive); in assay [4] it was 118% (inactive); in [5] it was 99.3% (inactive); in assay [6] (setting [16]), 90.4%; in [6] (setting [17]), 99.3%. In addition, the results for the viability in assay [12] and in [13] were 107% (inactive) and 99.7% (inactive), respectively. In assay [2], the Her2 level was 110% (inactive). The differential viability (reversal) in assay [6] (H69AR cells + 2 uM doxorubicin) is 8.85% (inactive). Also, the inhibition was -4.4% (inactive) in assay [7], 16.3% (inactive) in assay [8] and 0.32% (inactive) in assay [14]. Besides, the figures for the growth inhibition in [9] and in assay [10] were -14.5% (inactive) and -3.88% (inactive), respectively. The viability increase in [11] was -0.45% (inactive). Moreover, the RAM network inhibition in [15] was 2.09% (inactive).

In the case of `CCN1C(=C2C(=O)c3ccccc3C2=O)C=Cc2ccccc21`, the viability in assay [1] was 96.5%; in [3], 96.5% (inactive); in assay [4], 92.6% (inactive); in [5] it was 93.4% (inactive); in [6] (setting [16]) it was 93.9%; in assay [6] (setting [17]), 93.4%. Besides, the viability in assay [12] was 105% (inactive); in assay [13], 95.1% (inactive). In [2], the Her2 level is 97% (inactive). For the same compound, in [6] (H69AR cells + 2 uM doxorubicin), the differential viability (reversal) is -0.49% (inactive). The inhibition is 0.64% (inactive) in [7], -8% (inactive) in assay [8] and 1.86% (inactive) in assay [14]. Also, the growth inhibition in assay [9] is -23.3% (inactive); in assay [10], -27.6% (inactive). In addition, the viability increase in [11] is -1.18% (inactive). Besides, in assay [15], the RAM network inhibition is -0.72% (inactive).

Take `O=C(C1CCN(S(=O)(=O)c2cccc3cccnc23)CC1)N1CCN(C2CCCCC2)CC1`: the viability in [1] was 102%; in assay [3], 102% (inactive); in assay [4], 99.9% (inactive); in [5], 102% (inactive); in assay [6] (setting [16]), 99.2%; in assay [6] (setting [17]), 102%. The viability in [12] is 97.8% (inactive); in assay [13], 98.7% (inactive). The Her2 level in assay [2] was 102% (inactive). Moreover, the differential viability (reversal) in [6] (H69AR cells + 2 uM doxorubicin) was 2.56% (inactive). The inhibition was -2.8% (inactive) in assay [7], -0.49% (inactive) in assay [8] and 1.12% (inactive) in assay [14]. Further, the values for the growth inhibition in assay [9] and in assay [10] were 6.08% (inactive) and 0.815% (inactive), respectively. The viability increase in assay [11] was -2.03% (inactive). Moreover, the RAM network inhibition in assay [15] is 7.73% (inactive).

Take `CSc1nc2c(c(=O)n1C)SC(C)C2` (stereo not given): the viability is 97% in assay [1]; 97% (inactive) in assay [3]; 103% (inactive) in assay [4]; 90.8% (inactive) in [5]; 95.4% in assay [6] (setting [16]); 90.8% in assay [6] (setting [17]). Also, the viability in assay [12] was 103% (inactive); in assay [13], 93.5% (inactive). Moreover, the Her2 level in [2] was 92.5% (inactive). In assay [6] (H69AR cells + 2 uM doxorubicin), the differential viability (reversal) is -4.56% (inactive). Besides, the inhibition was -5.87% (inactive) in [7], -1.67% (inactive) in assay [8] and 1.56% (inactive) in [14]. Moreover, the values for the growth inhibition in [9] and in assay [10] were -6.38% (inactive) and -10.4% (inactive), respectively. In addition, the viability increase in assay [11] is -2.62% (inactive). Also, in assay [15], the RAM network inhibition is 5.01% (inactive).
